KDM5B inh – inhibitors of human KDM5B histone demethylase | Q9UGL1 | KDM5B demethylase, FDH-coupled NADH fluorescence (FDH is formaldehyde dehydrogenase) | Potency, µM (series often up to 57.7 µM), actives largely listed as inhibitors | 220,000 compounds, 2.6% hits | AID 1347165; active = well fitted inhibition curve with a large enough effect; also: nearly all actives have a fitted effect of over 70% in size
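Compound dilutions met 200 nM (final) KDM5BΔAP for 10 min at room temperature before substrate addition. The substrate mix held 12.5 µM H3K4me3 with cofactors 25 µM α-ketoglutarate and 50 µM Fe²⁺. NADH signal gain over 30 min defined activity.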
A number is an active result; n = inactive. The full list was thinned out, with hits kept by preference.

SMILES	KDM5B inh
Cc1nn(CC(=O)N2CCCC2)c(=O)c2nc(C(C)C)sc12	n
CC(C)NC(=O)CCCC(=O)NCC1(c2ccccc2)CC1	n
CCc1ccccc1NC(=O)c1ccc2c(c1)NC(=O)CS2	n
Cc1nn2c(c1-c1ccccc1-c1ccccc1)N(C(=O)COc1ccccc1)CCC2	n
O=C1N(c2ccccc2)c2ccccc2C12CCN(Cc1ccc(C(F)(F)F)cc1)C2 (stereo not given)	n
Cc1ccc(NC(=O)C2CCC(C(C)(C)C)CC2)cc1 (stereo not given)	n
CCn1c(CO)nnc1C1CC(NC(=O)c2ccccc2-n2cccn2)C1 (stereo not given)	n
COc1ccc(CN2CC(CN[S+](=O)([O-])c3ccccc3)C3(C2)CN(c2ccccc2)C3)cc1O (stereo not given)	n
COc1cccc(C(=O)N2CCN(C(=O)C3CCCO3)CC2)c1 (stereo not given)	n
COCc1nn(CC(=O)N2CCc3sccc3C2)c(=O)n1-c1ccccc1	n
CCc1ccc(CCC(=O)NCc2ccncc2)cc1	n
O=C(NCC1CC1)c1cc(C2CC2)nc2onc(C3CCCN3)c12 (stereo not given)	89µM
Cc1cc(C[C@@H]2COC[C@@H]2NC(=O)c2ccc(-n3cnnc3)cc2)on1	n
CCN(CC)c1ccc(NC(=O)c2cc3ccc(OC)cc3[nH]2)cc1	n
Cc1noc(C)c1-c1cc2cc(C(C)C)oc2c(-c2ccc(CO)cc2)n1	28µM
O=C(Cc1ccccc1)N1CCC(Oc2cnc3c(ccn3-c3cncnc3)c2)CC1	n
CCOc1ccccc1CN1CCN(C(=O)c2ccccn2)CC1CCO (stereo not given)	20µM
NC(=S)N/N=C/c1ccc2ccccc2n1	n
CCOc1ccc(NC(=O)Cc2c[nH]c3ccccc23)cc1	n
Brc1ccc(Oc2ccc3nnnn3n2)cc1	n
CC(C)NC(=O)c1ccc(-c2nnc3ccc(NC(=O)C4CCC4)cn23)cc1	25µM
Cc1ccc2c(COC(=O)Cc3n[nH]c(=O)c4ccccc34)cc(=O)oc2c1C	n
CNc1cc(C)nc(N2CCN(Cc3ccc(C)cc3)C(CCO)C2)n1 (stereo not given)	n
CN(Cc1ccc(F)cc1)c1ccc2ncc(Nc3ccc(CCO)cc3)n2n1	n
Cc1nc(NCCN2CCCC(C(N)=O)C2)c2cccnc2n1 (stereo not given)	25µM
SMILES	KDM5B inh
CN1CCc2[nH]cnc2C12CCN(C(=O)c1ccc(-c3ccn[nH]3)cc1)CC2	n
O=C(CN1C(=O)CNC1=O)N[C@@H]1[C@@H](Cc2ccccc2)[C@H]2OCC[C@@H]12	n
c1cncc(CCn2ccnc2-c2cc3n(n2)CCCNC3)c1	n
Cc1ccc(/C=N/N=C(c2ccccc2)c2ccccc2)o1	n
O/N=C1\CCSc2ccccc21	n
COc1ccc(NC(=O)[C@H]2C[C@@H]3CCCN3[C@]23C(=O)Nc2c(C)cc(Cl)cc23)cc1	n
CCc1noc(-c2cccn3c(CNC(=O)CCC4CCCC4)nnc23)n1	28µM
COc1cc(F)ccc1-c1cc(C(=O)NCc2ccnc(N)c2)c2c(c1)ncn2C	35µM
c1cc(Cn2ccc3c(N4CCOCC4)nc(-c4ccc5cn[nH]c5c4)cc32)ccn1	35µM
COc1ccc2cnn(CC(=O)NCc3ccccc3Cl)c(=O)c2c1OC	n
COc1ccc(NC(=O)Cc2c[nH]c3ncc(-c4ccccc4)cc23)cc1OC	n
O=C(Nc1ccnn1Cc1cccc(Cl)c1)C1CCN(S(=O)(=O)c2ccc(Cl)cc2)CC1	n
Cc1ccc(-c2cc(C(=O)N3CCC(c4nc(C5CCOCC5)no4)C3)c3ccccc3n2)cc1C (stereo not given)	25.1µM
COCC(=O)NNC(=S)NCc1ccc(C)cc1	n
Cc1cc(O)c(C(=O)c2cccs2)c(=O)o1	n
Cc1cc(NC(=O)C2CC2)sc1C(=O)NC(C)c1ccccc1Br (stereo not given)	n
CS(=O)(=O)N1CCC(OC2CCN(C(=O)NCc3ccco3)CC2)CC1	n
O=C(Cn1nc(-c2ccccc2)ccc1=O)NCCCN1CCOCC1	n
COc1cccc(CNC(=O)c2cc3n(n2)CC(c2ccc(Cl)cc2)OC3)c1 (stereo not given)	n
Cc1oc(-c2ccccc2)nc1CC(=O)Nc1ccc(S(=O)(=O)NC2CC2)cc1	n
CCc1cccc2c1N(C(=O)CCc1ncc(-c3c(F)cccc3F)o1)CC2	n
O=C(O)COCC(=O)N[C@H]1CCN2C(=O)c3cc(-c4ccc(F)cc4F)ccc3NC(=O)[C@H]12	n
CCOc1ccccc1C(=O)NCC(=O)N1CCN(c2ccccn2)CC1	28.2µM
COc1ccc(CN(C(=O)c2ccc(C#N)cc2)C(C)C2CC2)cc1 (stereo not given)	n
COc1cc(NC(=O)CSc2nnc(-c3ccccc3OC)n2-c2ccccc2)cc(OC)c1	n
O=C(/C=C/c1cccc(Br)c1)c1ccc(N2CCOCC2)cc1	n
O=C(NCc1ccco1)C1CN(S(=O)(=O)c2ccccc2)CC12CCCCC2 (stereo not given)	n
CCCCS(=O)CCC(=O)O (stereo not given)	n
COc1ccc(CNC(=O)C23CCC(=O)N2CCS3)cc1 (stereo not given)	n
CCOC(=O)Nc1ccc(S(=O)(=O)Nc2cccc(F)c2)cc1	n

Screening results: PubChem, National Center for Advancing Translational Sciences (NCATS)
